Screening data (PubChem BioAssay)
Sampled rows, rich in hits. Any-hit rate of the full collection: about 1.9%.
GSIS activator – GLuc luminescence reporter in INS-1E cells, primary screen for activators of glucose-dependent secretion of insulin; INS-1E GLuc reporter insulin secretion, 2-3 h; activation, % at 16.6 µM; hit rate 0.61% among 370,000; AID 743287;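 active means lowest replicate activation of at least 40%, so every replicate reaches that level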;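 further: 0% = median of neutral control wells and 100% = median of IBMX positive control wells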
A1 inh – inhibitors of the anti-apoptotic protein A1, read as caspase activation | MEF A1-2A-BIM cells, Caspase-Glo 3/7 luminescence, 3 h; percent of clofoctol response, vehicle zero | caspase activation, % (concentration not given with the values) | hit rate 0.066% among 330,000 | AID 2462;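 active means over half of replicate activation scores above 10%, or exactly half above 10 with the replicate mean above 10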
Vif imaging – inhibitors of HIV Vif; HEK293T cells, Vif self-association by quenched fluorescence, imaging, 24 h; inhibition, % at 7.49 µM; hit rate 0.35% among 340,000; AID 602346; in the data active means inhibition above about 50%, passing the limit was not always enough
dFosB activator – activators of mouse delta FosB homodimer; purified delta FosB, TAMRA-CDK5 oligo fluorescence polarization; percent of positive-control signal above neutral wells; hit rate 0.99% among 340,000; AID 493131; P13346; activation, % at 25 µM;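 active means mean activation above about 17%, with every replicate also reaching it, limit read from the data, passing the limit was not always enough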
Neddylation inh – cullin neddylation inhibition; AID 651699; P61081+Q13564; hit rate 0.58% among 360,000; TR-FRET cullin neddylation, biochemical; inhibition, % at 25 µM; in the data active means inhibition above about 36%
Target sequence (P61081 whole entry, looked up): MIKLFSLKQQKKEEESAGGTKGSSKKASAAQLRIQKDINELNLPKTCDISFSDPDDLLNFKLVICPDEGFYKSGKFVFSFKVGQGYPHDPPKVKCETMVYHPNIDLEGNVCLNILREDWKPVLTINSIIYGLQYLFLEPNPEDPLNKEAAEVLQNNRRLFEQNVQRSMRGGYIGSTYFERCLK
Target sequence (Q13564 whole entry, looked up): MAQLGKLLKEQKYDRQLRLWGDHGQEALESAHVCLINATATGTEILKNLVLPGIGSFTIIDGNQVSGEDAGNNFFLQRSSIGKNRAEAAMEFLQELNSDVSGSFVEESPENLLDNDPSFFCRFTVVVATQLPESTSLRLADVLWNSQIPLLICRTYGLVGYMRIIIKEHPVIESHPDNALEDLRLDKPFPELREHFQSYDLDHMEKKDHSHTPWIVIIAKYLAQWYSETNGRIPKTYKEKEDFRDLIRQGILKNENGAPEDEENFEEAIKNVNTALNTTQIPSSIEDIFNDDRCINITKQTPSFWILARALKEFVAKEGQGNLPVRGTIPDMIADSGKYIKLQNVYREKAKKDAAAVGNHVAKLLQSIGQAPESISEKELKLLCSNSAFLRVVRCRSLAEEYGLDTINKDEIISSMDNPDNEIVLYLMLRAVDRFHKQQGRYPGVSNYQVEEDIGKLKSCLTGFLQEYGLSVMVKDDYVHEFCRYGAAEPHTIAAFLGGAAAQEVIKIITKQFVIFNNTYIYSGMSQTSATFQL
Starred values were filed as active, the others as inactive; . = no result shown.

SMILES | GSIS activator | A1 inh | Vif imaging | dFosB activator | Neddylation inh
COC(=O)[C@@H]1[C@@H](CO)[C@@H]2Cn3c(cccc3=O)[C@H]1N2Cc1nccs1 | 11 | . | . | . | .
CCOC(=O)C1(c2ccccc2)CCN(CCC(=O)Nc2cccc(Br)c2)CC1 | -1 | . | -8 | 18* | 6
OC[C@@H]1[C@@H]2c3ccccc3NC[C@@H]2N1Cc1cccnc1 | -9 | . | . | . | .
Cc1[nH]c2ccccc2c1CCNCc1ccco1 | -19 | 1 | -3 | -2 | 1
Cc1cccc(-n2c(O)c(C=Nc3ccc(S(N)(=O)=O)cc3)c(=O)[nH]c2=O)c1 | 1 | 0 | 1 | -10 | 7
CN1CCN(c2ccc(N)cc2Cl)CC1 | -9 | 1 | 7 | 33* | 0
COc1ccc(CN2CCN(Cc3ccccc3F)CC2)cc1 | 43* | 1 | 9 | -10 | 1
O=C(O)c1ccc(-[n+]2c(-c3ccccc3)cc(-c3ccccc3)cc2-c2ccccc2)cc1 | -13 | -1 | -3 | 1 | -14
C=CCN1[C@@H]2CN(C(C)=O)C[C@H]1C2c1ccccc1 (stereo not given in full) | -4 | . | . | . | .
CC(=O)OC(C)(C)/C=C/C(=O)[C@](C)(O)C1[C@H](O)C[C@@]2(C)C3CC=C4C(C[C@H](O)C(=O)C4(C)C)[C@]3(C)C(=O)C[C@]12C (stereo not given in full) | . | 21* | . | -3 | -7
COc1cc(/C=C/[N+](=O)[O-])ccc1OC(=O)c1cccnc1 | . | 8.0* | -4 | 0 | 13
NS(=O)(=O)c1ccc(N=Cc2c(O)n(C3CCCCC3)c(=O)n(C3CCCCC3)c2=O)cc1 | 739* | 0 | -1 | -11 | 21
O=C1CNC[C@H]2[C@H](c3ccc(Br)cc3)[C@@H](CO)N12 | 5 | . | . | . | .
CCOC(=O)c1ccc(N=Cc2c(O)n(-c3ccc(OC)cc3)c(=S)[nH]c2=O)cc1 | -1 | 1 | 2 | -25 | -182
CCCCn1c(O)c(/C=N/NC(=O)c2ccncc2)c(=O)[nH]c1=S | 5 | -2 | 2 | 15 | 40*
O=C1CC=C2C3CC4N(CCC45c4cc(O)c(O)cc4N1C25)CC3=CCBr (stereo not given) | 2 | . | -3 | 51* | 49*
Cc1ccccc1-n1c(O)c(/C=N/Nc2nc3c(c(=O)n(C)c(=O)n3C)n2C)c(=O)[nH]c1=S | 8 | 0 | 0 | -7 | 5
C[C@H]1CC[C@@H]2[C@@H](C)[C@H]3[C@H](C[C@H]4[C@@H]5CC=C6C[C@@H](O[C@@H]7O[C@H](CO)[C@H](O)[C@H](O[C@@H]8O[C@H](CO)[C@@H](O)[C@H](O)[C@H]8O)[C@H]7O[C@@H]7O[C@@H](C)[C@H](O)[C@@H](O)[C@H]7O)CC[C@]6(C)[C@H]5CC[C@]34C)N2C1 | 50* | 0 | 0 | 9 | -1
CCCCn1c(=O)c(C(=O)Nc2ccccc2S(N)(=O)=O)c(O)c2ccccc21 | . | 0 | . | -12 | 1
CCn1c(O)c(C=Nc2ccc(S(N)(=O)=O)cc2)c(=O)[nH]c1=S | 44 | 1 | -8 | 20* | -126
O=C(Cn1c(=O)n(CC2CS2)c2ccccc21)N1CCCCCC1 (stereo not given) | -2 | 0 | 9 | -5 | 2
Cn1c(O)c(/C=N/NC(=O)c2ccncc2)c(=O)[nH]c1=S | 9 | -1 | 2 | . | 33
CC[C@@H](CO)NC(=O)[C@@H]1C=C2c3cccc4[nH]cc(c34)C[C@H]2N(C)C1 | -13 | . | -4 | 8 | 45*
C[C@@H]1CC2C3CC=C4C[C@@H](O)CC[C@]4(C)C3CC[C@]2(C)[C@H]1O (stereo not given in full) | . | 1 | -7 | -6 | -5
COc1cc2c(ccc3c4cc(OC)c(OC)cc4c[n+](C)c23)cc1O | . | . | 10 | 33* | -34
CN1C[C@@H]2N[C@H](C1)C2c1ccc(Br)cc1 (stereo not given in full) | -6 | . | . | . | .
COc1ccc(NC(=O)c2cn(CCC#N)nc2-c2cccc([N+](=O)[O-])c2)cc1 | 3 | 1 | 3 | -9 | -26
C=C(C)Cn1c(=O)n(CC2CS2)c2ccccc21 (stereo not given) | 69* | 1 | 2 | 4 | 17
C[C@]1(O)CC[C@H]2[C@@H]3CCC4=CC(=O)CC[C@]4(C)[C@@]3(F)[C@@H](O)C[C@@]21C | 80* | . | 2 | -7 | 0
